Data on 92 compounds can be found in PubChem BioAssay AID1376 (SRMLSC, 2008).

Molecules are shown by their SMILES. Values joined by “and” are separate entries in the source; they are usually repeats but may differ in a detail not shown here. Identical values can stand only once. Among all 220,000 compounds or so, about 530 (0.24%) were called active. Only a selection was taken, and actives are over-represented in it overall. Results with a measured potency or affinity are listed apart. Values without a mark were called inactive. Rule as the data show it: active = inhibition above about 13%; inconclusive = no clear call, values can overlap the other calls; inactive = below that.

This test deals with Bifunctional protein GlmU (Mycobacterium tuberculosis (strain ATCC 25618 / H37Rv)) (UniProt P9WMN3). The test is described as follows: inhibition of mycobacterial GlmU enzyme – biochemical, glucosamine-1-phosphate acetyltransferase (AID 1376).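 Also: 0% = complete reaction with vehicle and 100% = reaction without substrate.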 Particulars: M. tuberculosis GlmU acetyltransferase enzyme assay; stronger effect = higher value;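 tested at 30 µM in the primary screen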.
Chain of Bifunctional protein GlmU (Mycobacterium tuberculosis (strain ATCC 25618 / H37Rv)) (P9WMN3 whole entry, looked up): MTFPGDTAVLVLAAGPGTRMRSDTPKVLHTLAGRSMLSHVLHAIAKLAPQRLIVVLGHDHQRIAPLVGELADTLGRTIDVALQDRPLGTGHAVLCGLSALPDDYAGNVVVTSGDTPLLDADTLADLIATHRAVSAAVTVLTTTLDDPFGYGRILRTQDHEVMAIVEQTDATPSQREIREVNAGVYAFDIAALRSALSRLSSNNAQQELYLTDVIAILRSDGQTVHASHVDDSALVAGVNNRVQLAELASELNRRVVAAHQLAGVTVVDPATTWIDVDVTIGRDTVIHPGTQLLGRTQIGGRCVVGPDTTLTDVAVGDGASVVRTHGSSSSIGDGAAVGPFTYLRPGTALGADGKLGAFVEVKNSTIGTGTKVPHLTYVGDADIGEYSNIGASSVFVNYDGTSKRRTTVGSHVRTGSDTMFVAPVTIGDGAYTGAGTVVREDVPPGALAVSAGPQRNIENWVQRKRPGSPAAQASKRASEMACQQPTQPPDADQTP
`CCC(OC(=O)CC1Sc2ccccc2NC1=O)C(=O)NCC1CCCO1` (configuration not stated): the inhibition was -4.76%.
Take `Cc1ccnc(NC(=O)c2ccc3c(c2)S(=O)(=O)c2ccccc2C3=O)c1`: the inhibition was 1.48%.
The result for `N=C1/C(=C/c2ccc(-c3cccc(C(=O)O)c3)o2)C(=O)N=C2SC=C(c3ccccc3)N12` reads 53.6% (active); that for `Nc1nc2ccccc2cc1S(=O)(=O)c1ccccc1`, -5.35%.
In the case of `O=C/C(=C\Nc1ccccn1)c1nc2cc(Cl)ccc2o1`, the inhibition was -1.58%.
Consider `O=C1OC(c2cccs2)=N/C1=C\c1ccc(-c2cccc(Cl)c2)o1`, for which the inhibition is 7.15%.
Regarding `CNc1ccc(Br)cc(C(=O)/C=C/c2cccc(Cl)c2Cl)c1=O`, the inhibition was 13% (active).
For `O=[N+]([O-])c1ccc2c(c1)oc1ccccc12`, the inhibition was 0.45%.
In the case of `CN(c1ccccc1)S(=O)(=O)c1ccc(NC(=S)NC(=O)c2ccccc2)cc1`, the inhibition is 0.7%.
The result for `CCOC(=O)C1(Cc2ccc(Cl)cc2)CCN(C(=O)C2CCCO2)CC1` (configuration not stated) reads 1.7%; that for `Oc1c(Cl)cc(Cl)cc1C=Nc1ccc(Br)cc1`, 5.27%.
As for `Cc1ccc(NC(=O)Cn2sc3nc(C)cc(C)c3c2=O)c(Cl)c1`, the inhibition is 2.26%.
On to `COc1ccc(/C=N/Nc2nc3ccccc3s2)cc1O`, for which the inhibition is -3.48%.
For `CCCCCNC(=O)c1ccc2c(=O)[nH]c3c(C(=O)NCC4CCCO4)sc(=S)n3c2c1` (configuration not stated), the inhibition was -1.14% and 8.81%.
For `COc1ccc([N+](=O)[O-])c(S(=O)(=O)c2ccc(Cl)cc2)n1`, the inhibition is 13.8% (active).
As for `CCNC(=O)Oc1ccc[nH]c1=O`, the figure is 6.02%; as for `CCS(=O)(=O)NCCNc1ccc([N+](=O)[O-])cc1`, 1.84%; as for `COc1ccc(S(=O)(=O)N2CCCN(S(=O)(=O)c3ccc(OC)cc3C)CC2)c(C)c1`, 4.67%.
For the compound `O=S(=O)(Nn1c(O)c(C=C2N=c3ccccc3=N2)sc1=S)c1ccccc1`, the inhibition was 7.14%.
In the case of `Cc1cccc(S(=O)(=O)Nc2cccc3c2C(=O)c2ccccc2-3)c1`, the inhibition was 2.87%.
As to `COc1ccc(C2C=C(c3ccc(Br)s3)Nc3ncnn32)cc1OC` (configuration not stated), the inhibition is 14.2% (active).
Take `CCN(CC)S(=O)(=O)c1ccc(N2CCOCC2)c(NC(=S)NC(=O)c2ccco2)c1`: the inhibition is 14.6% (active).
On to `CCOC(=O)CC1C(=O)NCCN1C(=O)Nc1ccccc1` (configuration not stated), for which the inhibition was -2.01%.
Consider `C=CCOC(=O)C1=C(C)N(C)C(=O)NC1c1cc2c(cc1Br)OCO2` (configuration not stated), for which the inhibition is 0%.
For the compound `O=C(O)c1cccc(N2C(=O)/C(=C/c3ccc(SCc4ccc(Cl)cc4)o3)SC2=S)c1`, the inhibition is 33.7% (active).
Turning to `O=C(CCN1C(=O)c2ccccc2C1=O)NC(=S)Nc1ccccc1`, the inhibition is 2.69%.
Consider `O=C(CNc1cccc(C(F)(F)F)c1)N/N=C/c1ccccc1C(=O)O`, for which the inhibition is 13.4% (active).
For `CSc1nc2nc3c(cn2n1)C(=O)CC(c1ccccc1)C3` (configuration not stated), the inhibition is 2.71%.
With `CCOC(=O)c1nnn(-c2nc(OC)nc(N3CCCCC3)n2)c1-c1ccccc1`, the inhibition is 1.53%.
As to `O=C(CSc1nc2ccccc2o1)N1CCN(S(=O)(=O)c2ccc3ccccc3c2)CC1`, the inhibition is -1.93%.
For the compound `O=C(CSc1nc2ccccc2n1CCc1ccccc1)N1CCOCC1`, the inhibition is -3.44%.
With `Cn1c(SCc2ccccn2)nnc1-c1cnccn1`, the inhibition is 13.4% (active).
As for `CCCCN(CC)Cc1ccc(CNC(=S)Nc2cccc(F)c2)o1`, the inhibition is -3.9%.
For the compound `O=C(CSCc1ccc(Cl)cc1Cl)Nc1ccccc1C(=O)Nc1ccc(C(=O)O)cc1`, the inhibition is -3.25%.
Take `CCOC(=O)C1=C(C)N(C)C(=O)NC1c1c(C)nn(-c2ccc(C)cc2)c1Cl` (configuration not stated): the inhibition was 3.87%.
For the compound `Cc1nc(S/C(=C/c2ccc(-c3ccc(Cl)cc3)o2)C(=O)O)n[nH]1`, the inhibition was -0.27%.
The result for `CC(C)Cc1nnc(NC(=O)c2cc(-c3ccccc3)nc3ccccc23)s1` reads 0.66%.
For `O=S(=O)(NCc1ccccc1)c1ccc(F)cc1Br`, the inhibition is 6.02%.
As to `CC1CCN(C(c2nnnn2CCc2ccccc2)C(C)C)CC1` (configuration not stated), the inhibition is 2.28%.
For the compound `O=c1[nH]c(/C=C\c2cccs2)nc(O)c1[N+](=O)[O-]`, the inhibition is 2.4%.
As for `COc1ccccc1NC(=O)Cn1c(CN2CCCCC2)nc2ccccc2c1=O`, the figure is 0.52%; as for `CC(=O)c1ccc2c(c1)C1C=CCC1C(c1ccc(S(=O)(=O)N3CCOCC3)cc1)N2` (configuration not stated), 0.66%; as for `O=C1CCCC2=C1C1c3ccccc3C(=O)N1c1ccc(C(=O)c3ccccc3)cc1N2` (configuration not stated), 0.1%.
As for `O=c1cc(-c2ccc(O)cc2)oc2ccc(O)cc12`, the inhibition is -0.88%.
For the compound `Cc1ccc(NC(=O)CS(=O)CC(=O)NC2CCN(Cc3ccccc3)CC2)c(C)c1` (configuration not stated), the inhibition was 5.17%.
For `O=C1N=c2ccccc2=C1c1sc(=S)n(NC(=O)c2ccccc2)c1O`, the inhibition is 13.4% (active).
As for `CCCS(=O)(=O)N1CCC(C(=O)NCCCOC(C)C)CC1`, the figure is -1.86%; as for `O=C(NNC(=S)NC(=O)c1cccnc1)c1ccccc1`, -2.11%; as for `COc1ccc(NC(=O)N(Cc2cccs2)Cc2cc3cc4c(cc3[nH]c2=O)OCO4)cc1`, 1.28%.
`CCOC(=O)C1CCN(c2c(NCc3ccc(N(C)C)cc3)c(=O)c2=O)CC1`: the inhibition is 14.4% (active).
As for `O=C(Nc1ccc(Cl)cc1)N1CCN(c2ccccc2)CC1`, the figure is -0.29%; as for `Cc1nonc1C(=O)N/N=C/c1cccc(O)c1`, -5.8%.
As for `CC(Cc1ccsc1)NC(=O)CCc1nnc(COc2ccccc2)o1` (configuration not stated), the figure is -0.64%; as for `CC(Nc1nc(-c2ccc3c(c2)NC(=O)CO3)cs1)c1ccccc1` (configuration not stated), -7.09%; as for `Cc1c2cc(O)c(=O)cc-2oc2cc(O)c(O)cc12`, 27.1% (active).
As to `Cc1ccc(C(C)C)c(OCC(=O)c2c(O)c3ccccc3oc2=O)c1`, the inhibition is 4.14%.
As for `CC(C)C1Nc2c(O)cc(Cl)c([N+](=O)[O-])c2C2C=CCC21` (configuration not stated), the figure is 4.55%.
On to `CNC(=O)COC(=O)CCC(=O)c1cccs1`, for which the inhibition was 4.98%.
For the compound `Cc1ccc(NC(=O)CN2C(=O)S/C(=C\c3cc(C)n(-c4cccc(C(=O)O)c4)c3C)C2=O)cc1`, the inhibition is 0.24%.
Regarding `COc1ccc(OC)c(NC(=O)CCN2CCCCCC2)c1`, the inhibition is -10.2%.
As for `CCC(c1ccccc1)c1nnc(NC(=O)c2ccco2)s1` (configuration not stated), the figure is 4.36%.
Turning to `O=C1OC(c2cccs2)=N/C1=C/c1ccc(-c2cccc(C(=O)O)c2)o1`, the inhibition is 18.7% (active).
With `Cc1ccc(C(=O)Nc2ccc(C(=O)O)cc2)cc1S(=O)(=O)NCc1ccccc1`, the inhibition is -0.6%.
The result for `CC(C)C(=O)N1N=C2CCCCC2C1(O)C(F)(F)F` (configuration not stated) reads -2.41%.
`COc1ccc2[nH]c3c(N4CCc5ccccc5C4)ncnc3c2c1`: the inhibition is 0.43%.
As for `CC(=O)Oc1cccc(N2C(=O)c3ccccc3C2=O)c1`, the inhibition is -6.78%.
Take `O=C(O)/C=C/C(=O)Nc1ccc2nccnc2c1`: the inhibition was 0.78%.
As for `CCOc1ccc(/C=C(/NC(=O)c2ccc(Cl)cc2)C(=O)O)cc1OCC`, the inhibition is -0.87%.
As for `COC(=O)c1ccc(/C=N/N2CCN(Cc3ccc(C)cc3C)CC2)cc1`, the figure is 0.99%; as for `O=C(CSc1nc2ccccc2n1CCc1ccccc1)NC1CC1`, 0.08%; as for `COc1ccc(C(=O)Cc2ccc(F)cc2)c(OC)c1`, 8.08%.
With `CCCC1=C(C(=O)OCC)C(c2ccco2)C(C#N)=C(N)O1` (configuration not stated), the inhibition is 0.05%.
For `O=C(O)C1C2C=CC(C2)C1C(=O)N1CCOCC1` (configuration not stated), the inhibition was -2.63%.
As to `Cn1c(Cn2c(=O)sc3ccccc32)nnc1SCC(=O)N1CCc2ccccc21`, the inhibition is -3.8%.
In the case of `CCn1c2ccccc2c2nc3cc(C(=O)O)ccc3nc21`, the inhibition is 1.61%.
Regarding `O=C(CC1C(=O)N(c2ccccc2)C(=O)N1Cc1ccco1)Nc1ccccc1` (configuration not stated), the inhibition is 0.18%.
`O=C1c2cccc(Sc3ccccc3)c2C(=O)c2c(Sc3ccccc3)cccc21`: the inhibition is 14.2% (active).
For `Nc1c(C(=O)O)ccc2c1C(=O)c1ccccc1C2=O`, the inhibition is 5.83%.
`O=C1CC(=O)N(c2cccc(F)c2)N1`: the inhibition was 8.59%.
For `CN(C)S(=O)(=O)c1cccc(NC(=O)/C=C/c2ccccc2[N+](=O)[O-])c1`, the inhibition is 6.53%.
The result for `O=C1N=c2ccccc2=C1c1sc(NS(=O)(=O)c2ccccc2)nc1O` reads 13.8% (active); that for `O=C1CCCC(O)=C1N=Nc1ccc2c(c1)OCO2`, 1.81%; that for `O=C(Nc1cccc(Cl)c1)Nc1ccccc1C(=O)O`, 2.52%.
Regarding `O=C(c1ccc(C(F)(F)F)cc1)c1c[nH]c(C(=O)NCCCn2ccnc2)c1`, the inhibition was -1.27%.
On to `COc1cccc(C(=O)Nc2cc(C(F)(F)F)ccc2Cl)c1`, for which the inhibition is -5.67%.
As for `FC(F)(F)c1cnc(NNC(=S)Nc2cccnc2)c(Cl)c1`, the figure is 2.72%.
`CC(=O)Nc1ccc(Nc2nc(C)c([N+](=O)[O-])c(Nc3ccc(NC(C)=O)cc3)n2)cc1`: the inhibition was -3.57%.
With `COc1ccc(NCN2C(=O)CCC2=O)cc1`, the inhibition was 13.4% (active).
On to `COc1cccc(N=Nc2c(=O)[nH]n3c(=O)c4c([nH]c23)CCC4)c1`, for which the inhibition was 5.17%.
Take `O=C(Cn1ccc([N+](=O)[O-])n1)N1CCCCCC1`: the inhibition was -1.9%.
As for `Cn1nnc(CC[N+](C)(C)C)n1`, the figure is -0.54%; as for `CCCCNC(=O)Oc1c(Br)cc2sc(=O)oc2c1Br`, 13.8% (active).

The inhibition is the drop in the measured response relative to a control, in per cent.
